Inconclusive results are not listed. Entries that show only a call come without a potency. Where a structure was tested more than once in an assay, its records may differ in their call. Active and inactive are the calls of the source. Unless noted, calls come from the whole dose curve; as a rule, active = well fitted cell-killing curve with a large enough effect in the repeat runs; inconclusive = weak or mixed curves, or effect the other way; inactive = no such curve, though single readings can be large or run the other way.
Molecular target: Thyrotropin receptor (Homo sapiens) (UniProt P16473)
Sequence (P16473 whole entry, looked up): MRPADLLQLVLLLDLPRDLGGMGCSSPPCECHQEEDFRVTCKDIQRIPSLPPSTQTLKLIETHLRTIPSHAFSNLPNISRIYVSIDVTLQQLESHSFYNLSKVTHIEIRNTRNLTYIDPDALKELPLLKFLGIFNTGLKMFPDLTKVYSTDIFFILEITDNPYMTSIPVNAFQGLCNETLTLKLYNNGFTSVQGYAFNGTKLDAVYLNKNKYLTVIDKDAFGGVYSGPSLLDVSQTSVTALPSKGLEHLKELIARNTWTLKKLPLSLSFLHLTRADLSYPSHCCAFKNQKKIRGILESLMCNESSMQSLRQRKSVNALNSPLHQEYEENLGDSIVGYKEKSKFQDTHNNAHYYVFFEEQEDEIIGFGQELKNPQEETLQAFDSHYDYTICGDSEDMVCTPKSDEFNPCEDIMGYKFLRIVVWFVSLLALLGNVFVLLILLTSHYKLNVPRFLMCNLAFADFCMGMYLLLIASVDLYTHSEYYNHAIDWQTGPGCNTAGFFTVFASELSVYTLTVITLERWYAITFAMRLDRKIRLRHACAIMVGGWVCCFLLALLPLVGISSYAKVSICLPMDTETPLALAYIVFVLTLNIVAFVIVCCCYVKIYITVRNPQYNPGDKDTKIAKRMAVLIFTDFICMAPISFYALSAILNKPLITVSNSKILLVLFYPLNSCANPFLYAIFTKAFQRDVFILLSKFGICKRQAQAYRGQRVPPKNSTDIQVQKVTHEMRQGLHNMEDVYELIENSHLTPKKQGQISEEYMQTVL
Assay: qHTS assay to identify small molecule antagonists of the thyroid stimulating hormone receptor (TSHR) signaling pathway (AID 1259385; calls by dose curve; note: nearly all actives have a fitted effect of over 20% in size)
Details: TSHR-HEK293 cAMP HTRF, TSH-stimulated antagonist mode; series mostly up to 92.4 µM
In short: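 Antagonist mode: compound-treated TSHR-expressing HEK293 cells were stimulated with 1.5 ng/mL TSH (final) in presence of Ro20-1724 for 30 min at RT. HTRF cAMP detection after 1 h; each compound tested at 15 concentrations, triplicate.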
With `O=C(Oc1ccccc1)c1cccc(C(=O)Oc2ccccc2)c1` the Potency was “inactive”. With `CO[Si](CCC1CCC2OC2C1)(OC)OC` (stereo not drawn) the Potency was “inactive”. For `CC(C)(C)c1cc(/C=C2\SC(=N)NC2=O)cc(C(C)(C)C)c1O`, the Potency was “inactive”. With `CCCCCCCCCCCCOC(=O)c1cc(O)c(O)c(O)c1` the Potency was 68.3 µM (active) and inactive. For `Cc1occc1SSc1ccoc1C`, the Potency was “inactive”. In the case of `CC(C)c1ccc(O)c(C(C)C)c1`, the Potency was “inactive”. For `CC1(C)COCN1`, the Potency was “inactive”. In the case of `CC(C)C(=O)OCc1ccccc1`, the Potency was “inactive”. With `CC(C)(c1cc(Br)c(O)c(Br)c1)c1cc(Br)c(O)c(Br)c1` the Potency was “inactive”. For `CC1CCCCN1CCCOC(=O)c1ccc(OC2CCCCC2)cc1` (stereo not drawn), the Potency was “inactive”. In the case of `CCCCCCCOC(=O)c1ccccc1C(=O)OCCCCCCC`, the Potency was “inactive”. For `COC(=O)NCCC[Si](OC)(OC)OC`, the Potency was “inactive”. With `COC(=O)[C@]1(C)CCC[C@@]2(C)[C@H]1CC=C1C=C(C(C)C)CC[C@@H]12` the Potency was “inactive”. In the case of `ClC/C=C\CCl`, the Potency was “inactive”. With `C=C(C)C(=O)OCCC[Si](Cl)(Cl)Cl` the Potency was “inactive”. With `Oc1cc2ccccc2cc1O` the Potency was “inactive”. For `O=C1Nc2ccc(Cl)cc2[C@@](C#CC2CC2)(C(F)(F)F)O1`, the Potency was “inactive”. With `CC=O` the Potency was “inactive”. For `Cc1cccc(Br)c1`, the Potency was “inactive”. For `O=C(O)CC(=O)O`, the Potency was “inactive”. For `COc1ccc(C#N)cc1`, the Potency was “inactive”.

Test system: not listed separately
Assay: qHTS assay to identify small molecule agonists of the estrogen receptor alpha (ER-alpha) signaling pathway in the presence of an antagonist - cell viability counter screen (AID 1259386);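 note: cells exposed to compounds for 22 h at 37 °C before the viability read; nearly all actives have a fitted effect of over 30% in size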
Details: VM7Luc4E2 viability, CellTiter-Fluor fluorescence, 22 h; series mostly up to 92.4 µM
In short: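 VM7Luc4E2 cells (endogenous full-length ER-alpha, 4×ERE-luciferase) were held 5 days in phenol red-free medium with 10% charcoal-stripped FBS, plated, then given 10.0nM ICI-182,780 and compounds at 15 concentrations for 22hr at 37C; viability read by CellTiter-Fluor fluorescence.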
In the case of `CN1[C@@H]2CC[C@@H]1CC(OC(=O)C(CO)c1ccccc1)C2` (stereo partly drawn), the Potency was “inactive”. In the case of `O=C(Oc1ccccc1)c1cccc(C(=O)Oc2ccccc2)c1`, the Potency was “inactive”. With `CO[Si](CCC1CCC2OC2C1)(OC)OC` (stereo not drawn) the Potency was “inactive”. In the case of `COC(=O)CC(C)CCC=C(C)C` (stereo not drawn), the Potency was “inactive”. For `CNC(=S)NN`, the Potency was “inactive”. For `CC(=O)O[C@@H]1C[C@@H]2CC[C@@]1(C)C2(C)C`, the Potency was “inactive”. For `CCCCCCCCCCCCOC(=O)c1cc(O)c(O)c(O)c1`, the Potency was 60.9 µM (active). For `Cc1occc1SSc1ccoc1C`, the Potency was “inactive”. In the case of `CC(C)c1ccc(O)c(C(C)C)c1`, the Potency was “inactive”. For `CC1(C)COCN1`, the Potency was “inactive”. With `CCC(C)c1ccccc1` (stereo not drawn) the Potency was “inactive”. With `CCO[Si](C)(C)OCC` the Potency was “inactive”. In the case of `CC(C)C(=O)OCc1ccccc1`, the Potency was “inactive”. For `CCC1(c2cnc[nH]2)Cc2ccccc2C1`, the Potency was “inactive”. With `CCCCCCCOC(=O)c1ccccc1C(=O)OCCCCCCC` the Potency was “inactive”. With `C=CC(C)(CCC=C(C)C)OC(=O)/C=C/c1ccccc1` (stereo not drawn) the Potency was “inactive”. In the case of `COC(=O)NCCC[Si](OC)(OC)OC`, the Potency was “inactive”. In the case of `COC(=O)[C@]1(C)CCC[C@@]2(C)[C@H]1CC=C1C=C(C(C)C)CC[C@@H]12`, the Potency was “inactive”. With `ClC/C=C\CCl` the Potency was “inactive”. For `C=C(C)C(=O)OCCC[Si](Cl)(Cl)Cl`, the Potency was “inactive”. In the case of `Oc1cc2ccccc2cc1O`, the Potency was “inactive”. For `O=C1Nc2ccc(Cl)cc2[C@@](C#CC2CC2)(C(F)(F)F)O1`, the Potency was “inactive”. For `CC=O`, the Potency was 10.1 µM (active). With `CC(COC(=O)c1ccccc1)OC(=O)c1ccccc1` (stereo not drawn) the Potency was “inactive”. With `Cc1cccc(Br)c1` the Potency was “inactive”. In the case of `O=C(O)CC(=O)O`, the Potency was “inactive”. For `O=C1NC2CCCCN2C12CCN(CCCN1c3ccccc3CCc3ccc(Cl)cc31)CC2` (stereo not drawn), the Potency was 29.8 µM (active).
Potency is the fitted concentration of half-maximal effect.
